{"source": "the supplement of paper PMC8975748", "note": "Structures can show the parent of a compound that is named as a salt."}
{"test_system": "Saccharomyces cerevisiae BY4741 SeMeCo community", "assay": "z-score of subpopulation abundance vs DMSO median, subpopulation auxotrophic for LU; higher = larger share of this subpopulation than in DMSO controls", "conditions": "10 µM; 24 h; SM minimal medium; subpopulation (auxotrophy): LU", "procedure": "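Fluorescent four-plasmid SeMeCo (self-establishing metabolically cooperating S. cerevisiae BY4741 community; plasmids pH-mRuby2, pL-mWasabi, pU-eCFP, pM-TagRFP657) was grown 24 h in minimal SM medium with each Selleck FDA-approved drug at 10 µM in 384-well plates. Cells were fixed and imaged by high-content confocal microscopy. For each auxotrophic subpopulation (and the prototroph), a z-score gives the deviation from the DMSO vehicle-control population median.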"}
{"smiles": "C=C[C@H]1CN2CC[C@H]1C[C@H]2[C@H](O)c1ccnc2ccccc12", "note": "[Cinchonidine]", "z-score of subpopulation abundance": 0.59}
{"smiles": "Oc1cc(Cl)ccc1Oc1ccc(Cl)cc1Cl", "note": "[Triclosan]", "z-score of subpopulation abundance": -0.23}
{"smiles": "Nc1nc(N)nc(NC2CC2)n1", "note": "[Cyromazine]", "z-score of subpopulation abundance": 0.73}
{"smiles": "CCCN1C[C@H](CSC)C[C@@H]2c3cccc4[nH]cc(c34)C[C@H]21", "note": "[Pergolide Mesylate]", "z-score of subpopulation abundance": -0.8}
{"smiles": "CC(C)(O)C(Cl)(Cl)Cl", "note": "[Chlorobutanol]", "z-score of subpopulation abundance": 0.52}
{"smiles": "CC[C@@]1(O)C(=O)OCc2c1cc1n(c2=O)Cc2cc3ccccc3nc2-1", "note": "[Camptothecin]", "z-score of subpopulation abundance": -0.54}
{"smiles": "CN(C)[C@@H]1C(=O)C(C(N)=O)=C(O)[C@@]2(O)C(=O)C3=C(O)c4c(O)cccc4[C@@](C)(O)[C@H]3[C@H](O)[C@@H]12", "note": "[Oxytetracycline Dihydrate]", "z-score of subpopulation abundance": -0.6}
{"smiles": "Cn1cc(C2=C(c3cn(C4CCN(Cc5ccccn5)CC4)c4ccccc34)C(=O)NC2=O)c2ccccc21", "z-score of subpopulation abundance": 0.66}
{"smiles": "Cc1cc(C(C#N)c2ccc(Cl)cc2)c(Cl)cc1NC(=O)c1cc(I)cc(I)c1O", "note": "(stereo not given) [Closantel]", "z-score of subpopulation abundance": 0.89}
{"smiles": "O=C(O[C@H]1C[N+]2(CCCOc3ccccc3)CCC1CC2)C(O)(c1cccs1)c1cccs1", "note": "[Aclidinium Bromide]", "z-score of subpopulation abundance": 0.07}
{"smiles": "COc1ccc(C(CN(C)C)C2(O)CCCCC2)cc1", "note": "(stereo not given) [Venlafaxine HCl]", "z-score of subpopulation abundance": -0.06}
{"smiles": "CN(C)C(=O)Oc1ccc[n+](C)c1", "note": "[Pyridostigmine Bromide]", "z-score of subpopulation abundance": 0.57}
{"smiles": "C[N+](C)(C)CCCCCCCCCC[N+](C)(C)C", "note": "[Decamethonium Bromide]", "z-score of subpopulation abundance": -0.59}
{"smiles": "CN1C(=O)COc2c(C(=O)NC3CN4CCC3CC4)cc(Cl)cc21", "note": "(stereo not given) [Azasetron HCl]", "z-score of subpopulation abundance": -0.43}
{"smiles": "CCCCCCCCCCCCCCCC[n+]1ccccc1", "note": "[Cetylpyridinium Chloride]", "z-score of subpopulation abundance": 4.67}
{"smiles": "C[N+]1(C)[C@@H]2C[C@@H](OC(=O)[C@H](CO)c3ccccc3)C[C@H]1[C@@H]1O[C@@H]12", "note": "[Methscopolamine]", "z-score of subpopulation abundance": 0.27}
{"smiles": "N#Cc1nn(-c2c(Cl)cc(C(F)(F)F)cc2Cl)c(N)c1[S+]([O-])C(F)(F)F", "note": "(stereo not given) [Fipronil]", "z-score of subpopulation abundance": 0.06}
{"smiles": "C[CH2][Hg][S]c1ccccc1C(=O)[O-].[Na+]", "note": "[Thimerosal]", "z-score of subpopulation abundance": 11.1}
{"smiles": "CN1[C@@H]2CC[C@H]1C[C@@H](OC(=O)C(CO)c1ccccc1)C2", "note": "(stereo not given in full) [Atropine sulfate monohydrate]", "z-score of subpopulation abundance": -0.08}
{"smiles": "NC(=O)CN1CCCC1=O", "note": "[Piracetam]", "z-score of subpopulation abundance": 1.37}
{"smiles": "CC(=O)OCC1=C(C(=O)O)N2C(=O)C(N)C2SC1", "note": "(stereo not given) [7-Aminocephalosporanic acid]", "z-score of subpopulation abundance": 0.09}
{"smiles": "CC[C@H]1CN2CC[C@]3(C(=O)Nc4ccccc43)[C@@H]2C[C@@H]1/C(=C\\OC)C(=O)OC", "note": "[Rhynchophylline]", "z-score of subpopulation abundance": 0.24}
{"smiles": "CN(C)[C@@H]1C(=O)C(C(N)=O)=C(O)[C@@]2(O)C(=O)C3=C(O)c4c(O)cccc4[C@@](C)(O)[C@H]3C[C@@H]12", "note": "[Tetracycline HCl]", "z-score of subpopulation abundance": -0.24}
{"smiles": "CN1c2ccccc2C(NCCCCCCC(=O)O)c2ccc(Cl)cc2S1(=O)=O", "note": "(stereo not given) [Tianeptine sodium]", "z-score of subpopulation abundance": -0.24}
{"smiles": "CCC1=C[C@H]2CN3CCc4c([nH]c5ccccc45)[C@](C(=O)OC)(C2)[C@H]13", "note": "[Catharanthine]", "z-score of subpopulation abundance": -0.64}
{"smiles": "C=CC[C@]1(O)CC[C@H]2[C@@H]3CCC4=CC(=O)CCC4=C3C=C[C@@]21C", "note": "[Altrenogest]", "z-score of subpopulation abundance": -0.55}
{"smiles": "Oc1cccc2cccnc12", "note": "[8-Hydroxyquinoline]", "z-score of subpopulation abundance": -0.63}
{"smiles": "COc1ccc2c(c1)[C@]13CCCC[C@@H]1[C@H](C2)N(C)CC3", "note": "[Dextromethorphan hydrobromide hydrate]", "z-score of subpopulation abundance": 0.05}
{"smiles": "C#C[C@]1(O)C=C[C@H]2[C@@H]3CCC4=CC(=O)CC[C@@H]4[C@H]3CC[C@@]21CC", "note": "[Gestodene]", "z-score of subpopulation abundance": -0.97}
{"smiles": "Nc1ccncc1", "note": "[4-Aminopyridine]", "z-score of subpopulation abundance": 0.6}
{"smiles": "CCN(C)C(=O)Oc1cccc([C@H](C)N(C)C)c1", "note": "[Rivastigmine]", "z-score of subpopulation abundance": -1.09}
{"smiles": "CN1[C@@H]2CC[C@H]1C[C@@H](OC(=O)[C@H](CO)c1ccccc1)C2", "note": "[Hyoscyamine]", "z-score of subpopulation abundance": 0.31}
{"smiles": "O=c1[nH]c2ccccc2n1CCCN1CCC(n2c(=O)[nH]c3cc(Cl)ccc32)CC1", "note": "[Domperidone]", "z-score of subpopulation abundance": 0.48}
{"smiles": "CCOC(=O)Nc1ccc(NCc2ccc(F)cc2)cc1N", "note": "[Retigabine]", "z-score of subpopulation abundance": -1.25}
{"smiles": "CCN(CC)CCOC(=O)C(O)(c1ccccc1)c1ccccc1", "note": "[Benactyzine hydrochloride]", "z-score of subpopulation abundance": 1.57}
{"smiles": "COC(=O)C1=CCCN(C)C1", "note": "[Arecoline HBr]", "z-score of subpopulation abundance": 0.1}
{"smiles": "COc1ccc2c3c([nH]c2c1)C(C)=NCC3", "note": "[Harmaline]", "z-score of subpopulation abundance": -7.5}
{"smiles": "C=CCN1C[C@H](C(=O)N(CCCN(C)C)C(=O)NCC)C[C@@H]2c3cccc4[nH]cc(c34)C[C@H]21", "note": "[Cabergoline]", "z-score of subpopulation abundance": 1.61}
{"smiles": "CN[C@@H]1[C@@H](O)[C@@H](O[C@@H]2[C@@H](O)[C@H](O[C@H]3O[C@H]([C@@H](C)O)[C@@H](O)[C@H](O)[C@H]3N)[C@@H](N)C[C@H]2N)OC[C@]1(C)O", "note": "[Geneticin (G418 Sulfate)]", "z-score of subpopulation abundance": 0.61}
{"smiles": "CCOC(=O)Nc1ccc(NCc2ccc(F)cc2)cc1N", "note": "[Retigabine 2HCl]", "z-score of subpopulation abundance": -0.86}
